Records with an inconclusive call do not appear. Entries that show only a call come without a potency. Activity calls are given as the source filed them. Unless noted, the call rests on the fitted dose curve; in most records, active means well fitted curve in the direction sought with a large enough effect; inconclusive means small, poorly fitted or top-dose-only effect, or another doubt; inactive means no such curve, though single readings can be large; an effect the other way counts as inactive or inconclusive. Peptide text beside a SMILES is read from it.
How the values were obtained:
[1] = target: Cytochrome P450 3A4 (Homo sapiens) (UniProt P08684); test: qHTS Assay for Inhibitors and Substrates of Cytochrome P450 3A4 (AID 884); further: nearly all actives have a fitted effect of over 50% in size
Chain of Cytochrome P450 3A4 (Homo sapiens) (P08684 whole entry, looked up): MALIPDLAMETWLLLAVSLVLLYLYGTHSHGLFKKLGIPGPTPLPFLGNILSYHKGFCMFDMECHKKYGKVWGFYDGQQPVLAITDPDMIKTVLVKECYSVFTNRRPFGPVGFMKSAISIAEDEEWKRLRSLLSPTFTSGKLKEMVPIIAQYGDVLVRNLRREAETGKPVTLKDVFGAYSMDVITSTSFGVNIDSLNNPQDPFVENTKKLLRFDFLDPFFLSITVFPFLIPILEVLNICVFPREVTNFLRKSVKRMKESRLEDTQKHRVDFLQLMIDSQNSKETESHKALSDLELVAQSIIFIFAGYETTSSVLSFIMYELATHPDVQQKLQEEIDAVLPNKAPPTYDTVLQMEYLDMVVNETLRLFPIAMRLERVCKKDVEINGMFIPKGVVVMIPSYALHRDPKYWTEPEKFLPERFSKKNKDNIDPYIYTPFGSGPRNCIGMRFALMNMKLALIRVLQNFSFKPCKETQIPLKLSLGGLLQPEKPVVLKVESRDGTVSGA
Outline: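 20 nM human CYP3A4 with 25 uM Luciferin-PPXE (at KM) in 200 mM KPO4, preincubated 10 min with compound; NADPH regeneration started a 60 min RT reaction. Luciferin detected by luminescence, normalized to 57 uM ketoconazole as full inhibition.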

[2] = Confirmation and Secondary Assay for Modulators of Hemoglobin Beta Chain Splicing at IVS2 654 locus (AID 910);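 further: per-well total GFP intensity by laser scanning cytometry after 2-day treatment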
Outline: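 HeLa cells stably carrying EGFP interrupted by mutant beta-globin IVS2-654 intron (CMV-driven) were treated with compound for 2 days at 37C; corrected splicing was scored as total peak GFP intensity per well (488 nm excitation, 500-520 nm emission).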

[3] = Confirmation and Secondary Assay for Modulators of Hemoglobin Beta Chain Splicing at IVS2 705 locus (AID 930);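 further: HeLa cells stably expressing the EGFP-705 splicing reporter; GFP fluorescence per well restored by corrected splicing of the IVS2-705 intron in EGFP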
Outline: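 HeLa IVS2-705 EGFP reporter cells, 500/well, compound 2 d at 37C; correct splicing yields fluorescent EGFP. Control: 500 nM antisense PNA. Read-out: total peak GFP intensity.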

[4] = qHTS Assay for Lipid Storage Modulators (AID 1519; calls by dose curve); conditions: Drosophila S3 cells, BODIPY lipid droplet/cell ratio, laser cytometry, cells loaded with oleic acid; for activity change, negative = inhibition: at 57.5 µM (top of the series)
Outline: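 Cells seeded at 5,000 per well were treated with compounds over a concentration series and loaded with oleic acid (400 uM, as added). Lipid droplet fluorescence (488 nm excitation, 500-530 nm channel) was read by laser-scanning cytometry and normalized to 20 uM Triacsin C.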

[5] = target: Ubiquitin carboxyl-terminal hydrolase 1 (Homo sapiens) (UniProt O94782); test: Inhibitors of USP1/UAF1: Pilot qHTS (AID 504865);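 further: rhodamine fluorescence freed from ubiquitin-rhodamine substrate followed over time; top concentration of the series differs between compounds; nearly all actives have a fitted effect of over 35% in size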
Chain of Ubiquitin carboxyl-terminal hydrolase 1 (Homo sapiens) (O94782 whole entry, looked up): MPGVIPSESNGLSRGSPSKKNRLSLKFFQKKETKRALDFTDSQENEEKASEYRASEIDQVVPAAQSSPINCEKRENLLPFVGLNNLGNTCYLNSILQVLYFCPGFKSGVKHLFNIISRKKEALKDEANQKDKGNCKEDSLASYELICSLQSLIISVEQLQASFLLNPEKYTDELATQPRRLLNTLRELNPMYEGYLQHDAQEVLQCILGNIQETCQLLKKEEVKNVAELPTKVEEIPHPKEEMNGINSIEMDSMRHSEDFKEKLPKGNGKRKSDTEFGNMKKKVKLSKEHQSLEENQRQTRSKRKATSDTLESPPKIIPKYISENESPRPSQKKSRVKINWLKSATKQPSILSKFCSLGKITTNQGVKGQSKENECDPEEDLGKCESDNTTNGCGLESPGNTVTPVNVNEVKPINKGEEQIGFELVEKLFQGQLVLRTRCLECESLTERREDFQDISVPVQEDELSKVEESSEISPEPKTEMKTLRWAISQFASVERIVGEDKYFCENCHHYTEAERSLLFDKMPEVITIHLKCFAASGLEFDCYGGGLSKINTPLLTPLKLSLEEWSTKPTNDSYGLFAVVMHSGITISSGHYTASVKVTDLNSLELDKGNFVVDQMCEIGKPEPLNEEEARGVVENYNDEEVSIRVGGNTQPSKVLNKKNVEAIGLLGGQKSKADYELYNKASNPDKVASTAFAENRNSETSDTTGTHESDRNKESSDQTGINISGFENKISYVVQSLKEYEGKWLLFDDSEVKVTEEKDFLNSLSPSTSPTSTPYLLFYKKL
Outline: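 Enzyme-free wells gave the negative control, while test wells held 1nM USP1/UAF1 preincubated with compound for 15 min at room temperature. Ub-Rho at 150nM final started the reaction, and fluorescence at 480/540 nm was recorded kinetically.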

[6] = target: Cytochrome P450 3A4 (Homo sapiens) (UniProt P08684); test: qHTS Assay for Activators of Cytochrome P450 3A4 (AID 885); further: nearly all actives have a fitted effect of over 65% in size
Outline: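 Human CYP3A4 (20 nM) with Luciferin-PPXE at 25 uM (its KM) in 200 mM KPO4; 10 min compound preincubation, then NADPH regeneration and 60 min reaction at RT. Luciferin read by luminescence; normalized to 57 uM ketoconazole full inhibition.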

[7] = measured here: cell count channel max response
[8] = measured here: lipid channel max response

Compound | Potency [1] | Potency [2] | Potency [3] | activity change, negative = inhibition [4] | max response [4, 7] | max response [4, 8] | Potency [5] | Potency [6]
COc1c2ccccc2nc2occc12 | inactive | inactive | inactive | 9.64% (inactive) | 24.3% | 38.1% | inactive | 
Nc1ncnc2c1nc(Br)n2C1CC(O)C(CO)O1 (centres undefined) | inactive | inactive | inactive | 2.34% (inactive) | 9.06% | 11.8% | inactive | 
CCCC(NC(C)C(=O)N1C(C(=O)O)CC2CCCCC21)C(=O)OCC (centres undefined) | inactive | inactive | inactive | 9% (inactive) | 4.3% | 11.7% | inactive | 
COc1cc2c3cc1Oc1cc(ccc1O)CC1c4c(cc(OC)c(O)c4Oc4ccc(cc4)CC3N(C)CC2)CC[N+]1(C)C (centres undefined) | inactive | inactive | inactive | 4.12% (inactive) | -2.85% | 6.31% | inactive | 
[N-]=[N+]=NCC1OC(n2cnc3c(=O)[nH]c(N)nc32)C(O)C1O (centres undefined) | inactive | inactive | inactive | 4.07% (inactive) | 12.7% | 19.1% | inactive | 
CCC(C(N)=O)c1ccccc1 (centres undefined) | inactive | inactive | inactive | 9.01% (inactive) | 9.46% | 21.9% | inactive | 
CC(=O)Oc1ccc2c(c1)CCC1C2CC[C@@]2(C)C1CC(OC(C)=O)C2OC(C)=O (some centres undefined) | inactive | inactive | inactive | 5.31% (inactive) | 10.1% | 17.4% | inactive | 
CC(=O)OC1CC[C@@]2(C)C3=CC(=O)[C@]4(C)C(CC5OC6(OCC(C)CC6Br)C(C)C54)C3CC[C@H]2C1 (some centres undefined) | inactive | inactive | inactive | -8.55% (inactive) | -17.7% | -20.5% | inactive | 
CCOc1ccc(C(=O)c2ccc(OC)c(O)c2O)cc1 | inactive | inactive | inactive | 7.45% (inactive) | 6.67% | 16.2% | inactive | 
O=C(O)C1CC(C2CCCCN2)CN2CCCCC12 (centres undefined) | inactive | inactive | inactive | 2.57% (inactive) | -1.28% | 1.78% | inactive | 
NCCCCC(N)C(=O)NC(Cc1ccc(O)cc1)C(=O)NC(CCCCN)C(=O)O (stereo not drawn) (H-Lys-Tyr-Lys-OH; configuration not given here) | inactive | inactive | inactive | 1.3% (inactive) | 3.42% | 5.58% | inactive | 
CC(=O)NC1C(O)C[C@@](O)(C(=O)O)OC1[C@@H](O)C(O)CO (some centres undefined) | inactive | inactive | inactive | 3.62% (inactive) | 13.3% | 18.3% | inactive | 
COC1[C@H](OC(N)=O)C(O)[C@H](Oc2ccc3c(O)c(NC(=O)c4ccc(O)c(CC=C(C)C)c4)c(=O)oc3c2C)OC1(C)C (some centres undefined) | inactive | inactive | inactive | 8.38% (inactive) | 13.2% | 25.2% | inactive | 
COC1=CC(C)C2CC3OC(=O)CC4C(C)=C(OC)C(=O)C([C@]2(C)C1=O)[C@]34C (some centres undefined) | inactive | inactive | inactive | 1.13% (inactive) | 5.55% | 6.48% | inactive | 
NC(=O)NCC(N)C(=O)O (centres undefined) | inactive | inactive | inactive | 2.49% (inactive) | 3.72% | 6.05% | inactive | 
O=c1[nH]c(=O)n(C2CC(O)C(CO)O2)cc1C(F)(F)F (centres undefined) | inactive | inactive | inactive | 3.87% (inactive) | -2.79% | 3.03% | inactive | 
CC(=O)NC(CC(=O)O)C(=O)O (centres undefined) | inactive | inactive | inactive | 2.97% (inactive) | 13.4% | 18% | inactive | 
CCC(CO)NCCNC(CC)CO (centres undefined) | inactive | inactive | inactive | -3.77% (inactive) | 8.09% | 6.63% | inactive | 
Nc1ncnc2c1[nH]c(=O)n2C1OC(CO)C(O)C1O (centres undefined) | inactive | inactive | inactive | -0.198% (inactive) | 11.6% | 24.7% | inactive | 
COc1ccc2c(=O)c(CC(=O)O)coc2c1 | inactive | inactive | inactive | 4.63% (inactive) | 9.56% | 14.8% | inactive | 
OCc1ccccc1O[C@H]1OC(CO)C(O)C(O)C1O (some centres undefined) | inactive | inactive | inactive | 3.66% (inactive) | 2.55% | 8.97% | inactive | 
CC(=O)/C(=C\c1ccccc1)CC(=O)O | inactive | inactive | inactive | 9.42% (inactive) | 12.7% | 23.6% | inactive | 
CN(C)CC/C=C1/c2ccccc2COc2ccccc21 | inactive |  | inactive | 0.286% (inactive) | 3.97% | 10.6% | inactive | 
COc1cc(O)cc(OC)c1OC |  | inactive | inactive | 1.28% (inactive) | -14% | -12.4% | inactive | inactive
C[C@@H]1CCC2[C@](C)(CO)C(O)CC[C@@]2(C)[C@@]12CC[C@](CO)(CCO)O2 (some centres undefined) |  | inactive | inactive | 5.37% (inactive) | 11.4% | 17.7% | inactive | inactive

— PubChem BioAssay (NCATS)
